Some test systems named below: HCT-15 colon; HT29 colon; SNB-75 CNS; SNB-19 CNS; U251 CNS; PC-3 prostate; SK-MEL-5 melanoma; UACC-62 melanoma; LOX IMVI melanoma; SK-MEL-28 melanoma; SK-MEL-2 melanoma; EKVX NSCLC; SN12C renal; UO-31 renal; TK-10 renal; ACHN renal; CAKI-1 renal; A498 renal; CCRF-CEM leukemia; MOLT-4 leukemia.
Common to all, as to assay: NCI-60 one-dose screen, 48 h (100 = growth as untreated, 0 = no growth, -100 = all killed)
Common to all, as to conditions: 10 µM unless noted

Each structure is given as a SMILES string. The panel holds about 83,000 compounds, 20% with a hit somewhere; the sample as a whole holds those more often.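 In brief: 96-well plates, 48 h treatment, single concentration, percent growth endpoint.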 A number with no mark means an inactive call. Active and inactive are the calls of the source. The calls were made as follows: active = growth percent below 10; inactive = the rest.

Consider `O=C(NCc1ccc(Cn2c(=O)sn(-c3ccccc3)c2=O)cc1)OCc1ccc2cccc(O)c2n1`, for which the growth is -30.3% (active) with HCT-15 colon; -52.7% (active) in the test with HT29 colon; -22.6% (active) in the test with SNB-75 CNS; 44.7% in the test with SNB-19 CNS; 9.01% (active) in the test on U251 CNS; -68.9% (active) with PC-3 prostate. Further, the growth with SK-MEL-5 melanoma was -84.7% (active); with UACC-62 melanoma, -61.9% (active); in the test on LOX IMVI melanoma, -95.3% (active); in the test with SK-MEL-28 melanoma, -62.3% (active); in the test on SK-MEL-2 melanoma, -5.7% (active); with EKVX NSCLC, -35.9% (active). The growth with SN12C renal is -46.1% (active); in the test with UO-31 renal it was -99.6% (active); in the test on TK-10 renal, -81.2% (active); with ACHN renal, -99.9% (active); with CAKI-1 renal, -85.9% (active); in the test with A498 renal, 39.3%. Also, the results for the growth with CCRF-CEM leukemia and in the test on MOLT-4 leukemia were 0.307% (active) and -24.8% (active), respectively.
As for `O=C(Nc1nc(Cl)nc(Nc2ccc(N3CCOCC3=O)cc2)n1)c1ccc(Cl)s1`, the growth in the test on HCT-15 colon is 94.2%; in the test on HT29 colon it was 94.3%; in the test with SNB-75 CNS it was 103%; in the test on SNB-19 CNS it was 88.2%; in the test with U251 CNS, 85.4%; with PC-3 prostate it was 85.4%. For the same compound, the growth is 91.3% with SK-MEL-5 melanoma; 87% with UACC-62 melanoma; 62.1% in the test with LOX IMVI melanoma; 96% with SK-MEL-28 melanoma; 84% with SK-MEL-2 melanoma; 102% in the test on EKVX NSCLC. Also, the growth is 92.1% in the test with SN12C renal; 91.5% with UO-31 renal; 120% in the test on TK-10 renal; 95.7% with ACHN renal; 99.8% with CAKI-1 renal; 85.7% in the test with A498 renal. Besides, the growth with CCRF-CEM leukemia is 80.9%; in the test on MOLT-4 leukemia it was 85.2%.
Regarding `CCOC(=O)c1[nH]cc2c1CCc1sc(Nc3ccccn3)nc1-2`, the growth with HCT-15 colon was 67.2%; in the test with HT29 colon, 77%; with SNB-75 CNS, 82.2%; in the test with SNB-19 CNS, 85.2%; with U251 CNS, 69%; in the test with PC-3 prostate it was 56.7%. Also, the growth in the test on SK-MEL-5 melanoma is 63.5%; with UACC-62 melanoma, 86.5%; with LOX IMVI melanoma, 81.7%; in the test on SK-MEL-28 melanoma, 103%; with SK-MEL-2 melanoma, 84.8%; with EKVX NSCLC it was 58.4%. The growth in the test on SN12C renal is 91.8%; with UO-31 renal, 70.2%; in the test with TK-10 renal, 116%; in the test with ACHN renal it was 76.6%; with CAKI-1 renal, 82.3%; with A498 renal, 62.2%. The growth was -2.37% (active) with CCRF-CEM leukemia and 55.2% in the test on MOLT-4 leukemia.
Consider `COc1cc(C=Nc2oc(-c3ccccc3)c(-c3ccccc3)c2C#N)cc(CN2CCCC2)c1O`, for which the growth in the test on HCT-15 colon was 103%; with HT29 colon, 107%; with SNB-75 CNS, 66.8%; in the test with SNB-19 CNS it was 94.6%; in the test with U251 CNS it was 93.2%; in the test on PC-3 prostate it was 86.8%. The growth in the test with SK-MEL-5 melanoma is 104%; in the test on UACC-62 melanoma, 86.5%; in the test with LOX IMVI melanoma, 96.5%; in the test on SK-MEL-28 melanoma it was 112%; with SK-MEL-2 melanoma, 105%; in the test with EKVX NSCLC, 91.8%. In addition, the growth with SN12C renal was 91.8%; with UO-31 renal, 68%; in the test on TK-10 renal, 123%; in the test on ACHN renal, 85.1%; with CAKI-1 renal, 77.3%; in the test with A498 renal it was 64.4%. Further, the growth in the test on CCRF-CEM leukemia is 102%; with MOLT-4 leukemia it was 104%.
Regarding `CC(C)(C)c1ccc(S(=O)(=O)Oc2ccc(-c3sc4cc(OS(=O)(=O)c5ccc(C(C)(C)C)cc5)ccc4c3C(=O)c3ccc(OCCN4CCCCC4)cc3)cc2)cc1`, the growth in the test on HCT-15 colon was 97.8%; with HT29 colon it was 90.8%; in the test on SNB-75 CNS, 56.6%; with SNB-19 CNS, 97.6%; with U251 CNS, 103%; in the test on PC-3 prostate, 88.8%. For the same compound, the growth with SK-MEL-5 melanoma is 99.6%; in the test on UACC-62 melanoma, 95%; in the test on LOX IMVI melanoma, 99.9%; with SK-MEL-28 melanoma, 97.8%; in the test on SK-MEL-2 melanoma it was 89.9%; in the test on EKVX NSCLC it was 83.8%. Also, the growth with SN12C renal was 98.9%; with UO-31 renal it was 74.6%; in the test on TK-10 renal it was 90.4%; with ACHN renal it was 98.1%; in the test on CAKI-1 renal it was 95.7%; in the test with A498 renal it was 105%. Also, the growth is 93.4% with CCRF-CEM leukemia and 95.7% in the test with MOLT-4 leukemia.
For `CCN(CC)CCN1C(=O)c2c(c3c4ccccc4[nH]c3c3ccc4ccccc4c23)C1=O`, the growth is -74.4% (active) in the test with HCT-15 colon; -45.5% (active) in the test with HT29 colon; 76.1% with SNB-75 CNS; 84.9% in the test with SNB-19 CNS; -89.3% (active) with U251 CNS; -74.6% (active) with PC-3 prostate. The growth was -23% (active) with SK-MEL-5 melanoma; 76.8% in the test on UACC-62 melanoma; -88.3% (active) in the test on LOX IMVI melanoma; 0.268% (active) with SK-MEL-28 melanoma; 97.7% in the test with SK-MEL-2 melanoma; 18.6% in the test on EKVX NSCLC. Further, the growth with SN12C renal was -89.2% (active); with UO-31 renal it was 14.3%; with TK-10 renal, -86.2% (active); in the test on ACHN renal, 36.6%; in the test with CAKI-1 renal it was 50.7%; in the test with A498 renal, 35.1%. For the same compound, the growth is -8.15% (active) in the test with CCRF-CEM leukemia and -29.5% (active) in the test with MOLT-4 leukemia.
With `CNCCCNc1nc2ccccc2c2c(=O)c3cc(Cl)ccc3sc12`, the growth was -19.5% (active) in the test with HCT-15 colon; -92.4% (active) in the test on HT29 colon; 61% in the test with SNB-75 CNS; 55.7% in the test on SNB-19 CNS; -87.2% (active) in the test with U251 CNS; 32.8% in the test on PC-3 prostate. Besides, the growth in the test on SK-MEL-5 melanoma is 71.4%; in the test on UACC-62 melanoma it was 10.9%; with LOX IMVI melanoma, -90.3% (active); in the test on SK-MEL-28 melanoma, 50.8%; with SK-MEL-2 melanoma, 95.3%; in the test with EKVX NSCLC, 76.7%. Moreover, the growth with SN12C renal was 24.9%; in the test with UO-31 renal it was 7.83% (active); in the test with TK-10 renal it was 68.9%; in the test on ACHN renal it was 13.3%; with CAKI-1 renal, 43.8%; in the test with A498 renal it was 76.2%. Further, the figures for the growth in the test with CCRF-CEM leukemia and in the test with MOLT-4 leukemia were 12.3% and -42% (active), respectively.
As to `COc1ccc(C/C(C)=C(\c2ccc(Cl)cc2)c2ccc(OCCCN(C)C)cc2)cc1`, the growth in the test with HCT-15 colon is 27.3%; with HT29 colon, 13.6%; with SNB-75 CNS, 72.4%; with SNB-19 CNS, 86.7%; in the test with U251 CNS it was 46.4%; in the test with PC-3 prostate, 68.7%. Further, the growth was 78.3% in the test on SK-MEL-5 melanoma; 94.5% with UACC-62 melanoma; 73.1% in the test with LOX IMVI melanoma; 80.8% in the test on SK-MEL-28 melanoma; 111% in the test on SK-MEL-2 melanoma; 94.1% with EKVX NSCLC. Further, the growth in the test on SN12C renal is 78.8%; in the test with UO-31 renal it was 62.4%; in the test on TK-10 renal, 86.7%; in the test on ACHN renal, 90%; in the test with CAKI-1 renal it was 87.3%; in the test with A498 renal, 114%. Besides, the growth in the test on CCRF-CEM leukemia is 56.9%; in the test with MOLT-4 leukemia it was 40.9%.

(Values after PubChem BioAssay (NCI).)
